Results: the supplement of paper PMC11732987, “Enantioselective OTUD7B fragment discovery through chemoproteomics screening and high-throughput optimisation” (Communications Chemistry, 2025)

Legend:
Assay in all cases: log2 ratio of Biotin-Ahx-Ub-VS probe labelling (fragment/DMSO); higher = less target engagement (more negative = stronger competition), active = hit call of the paper (q ≤ 0.05, log2 ratio ≤ -1)
Conditions in all cases: compound concentration: 200 uM; treatment time: 3 h
ALG13 = target: T1, ALG13 (UniProt Q9NP73)
T1 sequence (whole entry): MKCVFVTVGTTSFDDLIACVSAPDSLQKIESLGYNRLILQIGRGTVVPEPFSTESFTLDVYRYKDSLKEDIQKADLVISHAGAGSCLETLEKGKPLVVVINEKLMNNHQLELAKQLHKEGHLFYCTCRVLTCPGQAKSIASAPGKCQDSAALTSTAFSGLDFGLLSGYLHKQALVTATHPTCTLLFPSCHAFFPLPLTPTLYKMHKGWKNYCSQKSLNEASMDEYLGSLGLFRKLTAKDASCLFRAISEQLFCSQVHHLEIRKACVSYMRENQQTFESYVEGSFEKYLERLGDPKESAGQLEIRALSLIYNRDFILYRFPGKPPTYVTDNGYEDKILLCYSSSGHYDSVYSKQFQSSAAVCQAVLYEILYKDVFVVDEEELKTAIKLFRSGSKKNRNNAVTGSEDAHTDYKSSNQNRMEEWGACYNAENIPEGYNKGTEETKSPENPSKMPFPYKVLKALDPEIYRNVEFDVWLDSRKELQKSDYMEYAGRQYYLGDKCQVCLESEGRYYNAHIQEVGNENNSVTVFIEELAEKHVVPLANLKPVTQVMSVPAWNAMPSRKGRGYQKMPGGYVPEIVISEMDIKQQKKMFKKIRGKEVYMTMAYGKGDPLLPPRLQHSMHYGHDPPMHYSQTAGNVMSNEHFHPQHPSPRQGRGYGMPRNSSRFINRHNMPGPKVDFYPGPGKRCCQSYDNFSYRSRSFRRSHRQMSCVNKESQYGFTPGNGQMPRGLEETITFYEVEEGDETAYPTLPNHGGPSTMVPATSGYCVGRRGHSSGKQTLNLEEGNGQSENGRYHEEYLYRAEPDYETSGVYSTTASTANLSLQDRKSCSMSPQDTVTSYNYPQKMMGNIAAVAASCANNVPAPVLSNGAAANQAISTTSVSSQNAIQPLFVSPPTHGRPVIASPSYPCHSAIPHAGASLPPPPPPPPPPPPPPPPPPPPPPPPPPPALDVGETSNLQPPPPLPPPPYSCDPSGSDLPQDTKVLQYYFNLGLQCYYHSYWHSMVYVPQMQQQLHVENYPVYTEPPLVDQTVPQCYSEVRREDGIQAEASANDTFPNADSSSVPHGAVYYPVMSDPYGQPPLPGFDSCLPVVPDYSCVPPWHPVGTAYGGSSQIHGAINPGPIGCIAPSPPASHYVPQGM
Outline: (§1)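 Using Biotin-Ahx-Ub-VS at 0.5 µM final for 1 h, DUBs were labelled in HEK293T lysate (495 µg per sample) that had first been treated in triplicate with fragment at 200 µM or vehicle for 3 h. NeutrAvidin enrichment, LysC and trypsin digestion and diaPASEF LC-MS/MS followed. Spectronaut label-free quantities were global-median-normalised. Values are average log2 fragment/vehicle ratios by unpaired t-test, using proteins with ≥2 unique peptides.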

ATXN3 = ATXN3 (UniProt P54252)
Outline: as §1

BAP1 = target: T2, BAP1 (UniProt Q92560)
T2 sequence (whole entry): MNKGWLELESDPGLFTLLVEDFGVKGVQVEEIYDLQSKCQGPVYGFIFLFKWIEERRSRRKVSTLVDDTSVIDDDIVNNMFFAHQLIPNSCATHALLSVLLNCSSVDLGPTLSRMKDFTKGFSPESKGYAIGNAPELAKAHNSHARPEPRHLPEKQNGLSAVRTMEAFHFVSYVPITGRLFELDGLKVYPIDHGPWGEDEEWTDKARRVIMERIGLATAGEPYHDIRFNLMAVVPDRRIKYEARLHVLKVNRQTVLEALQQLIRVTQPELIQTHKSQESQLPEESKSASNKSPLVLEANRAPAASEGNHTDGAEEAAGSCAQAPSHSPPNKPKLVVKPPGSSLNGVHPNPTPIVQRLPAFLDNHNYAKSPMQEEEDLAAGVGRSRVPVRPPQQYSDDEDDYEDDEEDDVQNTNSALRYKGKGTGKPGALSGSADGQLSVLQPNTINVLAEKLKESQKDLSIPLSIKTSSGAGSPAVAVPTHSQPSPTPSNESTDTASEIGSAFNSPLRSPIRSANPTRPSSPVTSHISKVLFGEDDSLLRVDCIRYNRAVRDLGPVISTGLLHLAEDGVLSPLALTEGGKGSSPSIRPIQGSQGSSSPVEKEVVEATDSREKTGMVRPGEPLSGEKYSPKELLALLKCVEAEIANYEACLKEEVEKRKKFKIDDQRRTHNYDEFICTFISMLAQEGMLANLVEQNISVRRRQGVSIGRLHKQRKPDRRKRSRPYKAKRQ
Outline: as §1

EIF3F = EIF3F (UniProt O00303)
Outline: as §1

EIF3H = EIF3H (UniProt O15372)
Outline: as §1

FAM105A = target: T3, FAM105A (UniProt Q9NUU6)
T3 sequence (whole entry): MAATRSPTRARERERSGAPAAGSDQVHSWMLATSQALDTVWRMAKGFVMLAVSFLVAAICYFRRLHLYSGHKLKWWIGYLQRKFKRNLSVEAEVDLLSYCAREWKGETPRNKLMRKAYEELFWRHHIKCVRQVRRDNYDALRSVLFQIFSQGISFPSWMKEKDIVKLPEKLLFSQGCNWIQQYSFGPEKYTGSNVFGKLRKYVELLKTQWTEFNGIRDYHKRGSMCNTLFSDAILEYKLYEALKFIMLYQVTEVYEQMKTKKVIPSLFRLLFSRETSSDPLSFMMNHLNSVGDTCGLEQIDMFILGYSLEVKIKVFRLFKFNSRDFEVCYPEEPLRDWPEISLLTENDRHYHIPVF
Outline: as §1

OTUB1 = OTUB1 (UniProt Q96FW1)
Outline: as §1

OTUD4 = target: T4, OTUD4 (UniProt Q01804)
T4 sequence (whole entry): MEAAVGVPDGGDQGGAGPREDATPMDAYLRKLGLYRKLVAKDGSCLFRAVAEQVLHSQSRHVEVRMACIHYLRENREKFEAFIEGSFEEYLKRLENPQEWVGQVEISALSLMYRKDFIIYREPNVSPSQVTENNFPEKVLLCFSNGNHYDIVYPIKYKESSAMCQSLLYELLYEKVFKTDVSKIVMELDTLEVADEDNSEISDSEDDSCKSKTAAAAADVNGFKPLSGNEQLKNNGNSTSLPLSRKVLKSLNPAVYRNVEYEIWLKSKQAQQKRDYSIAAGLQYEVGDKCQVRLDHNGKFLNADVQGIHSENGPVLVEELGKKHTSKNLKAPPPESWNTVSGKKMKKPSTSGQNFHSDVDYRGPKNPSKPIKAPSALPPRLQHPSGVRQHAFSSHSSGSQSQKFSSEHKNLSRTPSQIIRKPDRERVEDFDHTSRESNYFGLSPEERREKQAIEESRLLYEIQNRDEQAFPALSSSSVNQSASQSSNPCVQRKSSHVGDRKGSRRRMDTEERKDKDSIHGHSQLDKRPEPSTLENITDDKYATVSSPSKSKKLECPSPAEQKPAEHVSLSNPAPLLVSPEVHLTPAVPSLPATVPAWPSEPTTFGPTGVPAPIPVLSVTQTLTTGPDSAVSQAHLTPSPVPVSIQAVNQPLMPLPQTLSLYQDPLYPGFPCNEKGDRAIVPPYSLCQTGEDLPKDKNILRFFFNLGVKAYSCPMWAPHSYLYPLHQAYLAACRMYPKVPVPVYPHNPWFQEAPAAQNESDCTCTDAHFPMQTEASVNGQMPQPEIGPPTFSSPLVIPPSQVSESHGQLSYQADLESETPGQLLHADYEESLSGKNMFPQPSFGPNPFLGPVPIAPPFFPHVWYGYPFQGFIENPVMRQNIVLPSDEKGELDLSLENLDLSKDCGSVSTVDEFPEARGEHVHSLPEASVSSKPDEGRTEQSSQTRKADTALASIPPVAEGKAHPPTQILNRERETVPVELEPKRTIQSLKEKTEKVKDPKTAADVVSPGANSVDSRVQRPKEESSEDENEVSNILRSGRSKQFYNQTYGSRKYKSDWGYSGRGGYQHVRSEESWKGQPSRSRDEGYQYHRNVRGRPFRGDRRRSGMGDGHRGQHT
Outline: as §1

OTUD5 = target: T5, OTUD5 (UniProt Q96G74)
T5 sequence (whole entry): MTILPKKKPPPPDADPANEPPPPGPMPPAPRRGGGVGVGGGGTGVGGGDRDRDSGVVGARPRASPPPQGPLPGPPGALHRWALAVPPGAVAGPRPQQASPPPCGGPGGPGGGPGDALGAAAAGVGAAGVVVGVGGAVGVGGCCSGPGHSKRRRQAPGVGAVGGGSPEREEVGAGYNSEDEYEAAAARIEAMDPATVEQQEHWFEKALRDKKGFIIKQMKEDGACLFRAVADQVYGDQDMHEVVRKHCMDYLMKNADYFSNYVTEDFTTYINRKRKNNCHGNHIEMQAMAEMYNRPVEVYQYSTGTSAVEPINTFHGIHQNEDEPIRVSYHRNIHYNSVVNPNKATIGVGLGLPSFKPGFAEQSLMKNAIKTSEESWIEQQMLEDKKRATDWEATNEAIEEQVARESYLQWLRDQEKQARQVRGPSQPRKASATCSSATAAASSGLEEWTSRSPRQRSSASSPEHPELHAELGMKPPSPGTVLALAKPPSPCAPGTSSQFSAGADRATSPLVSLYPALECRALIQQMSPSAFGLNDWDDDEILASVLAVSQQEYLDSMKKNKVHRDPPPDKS
Outline: as §1

Measured: log2 ratio of Biotin-Ahx-Ub-VS probe labelling

EIF3F, sequence (O00303 whole entry): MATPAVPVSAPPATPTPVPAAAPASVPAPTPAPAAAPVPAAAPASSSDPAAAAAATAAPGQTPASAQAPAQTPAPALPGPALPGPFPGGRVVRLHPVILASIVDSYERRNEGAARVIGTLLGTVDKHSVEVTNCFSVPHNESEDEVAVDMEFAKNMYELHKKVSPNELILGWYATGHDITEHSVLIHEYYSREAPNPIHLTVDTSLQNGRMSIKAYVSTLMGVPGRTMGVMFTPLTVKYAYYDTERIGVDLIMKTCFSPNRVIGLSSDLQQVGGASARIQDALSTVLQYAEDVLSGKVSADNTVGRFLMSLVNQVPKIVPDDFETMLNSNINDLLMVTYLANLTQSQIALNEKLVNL
ATXN3, sequence (P54252 whole entry): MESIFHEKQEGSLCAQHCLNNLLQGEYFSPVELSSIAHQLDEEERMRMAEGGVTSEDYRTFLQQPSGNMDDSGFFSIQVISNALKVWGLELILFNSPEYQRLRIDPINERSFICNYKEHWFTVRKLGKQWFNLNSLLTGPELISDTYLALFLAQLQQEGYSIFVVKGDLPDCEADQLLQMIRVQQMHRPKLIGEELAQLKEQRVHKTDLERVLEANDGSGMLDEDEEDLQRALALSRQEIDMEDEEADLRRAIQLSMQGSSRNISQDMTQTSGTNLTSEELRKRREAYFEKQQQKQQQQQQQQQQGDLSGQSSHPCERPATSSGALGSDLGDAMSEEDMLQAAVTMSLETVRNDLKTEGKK
EIF3H, sequence (O15372 whole entry): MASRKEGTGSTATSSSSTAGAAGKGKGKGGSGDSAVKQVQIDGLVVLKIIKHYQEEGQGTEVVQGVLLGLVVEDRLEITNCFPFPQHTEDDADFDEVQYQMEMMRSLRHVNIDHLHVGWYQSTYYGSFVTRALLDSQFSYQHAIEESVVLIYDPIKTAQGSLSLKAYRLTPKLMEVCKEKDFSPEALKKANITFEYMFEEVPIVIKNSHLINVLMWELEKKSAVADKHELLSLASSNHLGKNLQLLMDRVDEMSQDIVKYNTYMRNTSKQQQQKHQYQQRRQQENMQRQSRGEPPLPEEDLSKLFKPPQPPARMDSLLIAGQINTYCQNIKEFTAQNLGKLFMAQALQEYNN
OTUB1, sequence (Q96FW1 whole entry): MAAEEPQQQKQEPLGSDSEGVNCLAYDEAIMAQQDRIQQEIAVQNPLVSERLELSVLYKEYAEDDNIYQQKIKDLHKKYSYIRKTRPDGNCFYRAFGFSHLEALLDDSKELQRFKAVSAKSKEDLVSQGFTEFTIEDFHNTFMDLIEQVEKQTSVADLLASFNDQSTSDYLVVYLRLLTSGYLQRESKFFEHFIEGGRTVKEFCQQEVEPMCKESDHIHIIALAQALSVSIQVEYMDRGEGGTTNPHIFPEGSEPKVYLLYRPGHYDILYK

O=C(CCl)N(C1CCCC1)C1CCS(=O)(=O)C1 (centres undefined)
inactive: ALG13 0.338 | ATXN3 -0.109 | BAP1 -0.0673 | EIF3F -0.335 | EIF3H 0.00604 | FAM105A 0.169 | OTUB1 -0.343 | OTUD4 0.0168 | OTUD5 -0.379
